For six compounds, outcome and AC50 results are on record in PubChem BioAssay (EPA / NIEHS).

Read-out in assay [1]: Tissue Factor, F3 (gene 2152)
Put plainly: BSK_CASM3C_TissueFactor: BioMAP Diversity Plus: CASM3C Assay for Tissue Factor Biomarker Activity (AID 2283052).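 Also: cell surface tissue factor protein level read by ELISA.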 The following applies: primary human coronary artery smooth muscle cells; actives raise or lower the signal.

Read-out in assay [2]: Interferon-gamma inducible Protein 10 (IP10), CXCL10 (gene 3627)
Put plainly: BSK_hDFCGF_IP10: BioMAP Diversity Plus: hDFCGF Assay for Interferon-gamma inducible Protein 10 (IP10) Biomarker Activity (AID 2283053). The following applies: primary human foreskin fibroblasts; actives raise or lower the signal. In outline:
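Primary human foreskin fibroblasts exposed to chemicals for 24 h. IP-10 measured by ELISA; changes fitted bidirectionally against DMSO baseline.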

Read-out in assay [3]: Urokinase-type plasminogen activator receptor (uPAR), PLAUR (gene 5329)
Put plainly: BSK_CASM3C_uPAR: BioMAP Diversity Plus: CASM3C Assay for Urokinase-type plasminogen activator receptor (uPAR) Biomarker Activity (AID 2283054).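 Also: cell-surface uPAR protein level quantified by ELISA.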 The settings on record: primary human coronary artery smooth muscle cells; actives raise or lower the signal.

Read-out in assay [4]: Vascular cell adhesion molecule 1 (VCAM1), VCAM1 (gene 7412)
Put plainly: BSK_CASM3C_VCAM1: BioMAP Diversity Plus: CASM3C Assay for Vascular cell adhesion molecule 1 (VCAM1) Biomarker Activity (AID 2283055).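 Also: VCAM-1 protein level quantified by ELISA on the cells.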 The settings on record: primary human coronary artery smooth muscle cells; actives raise or lower the signal.

Read-out in assay [5]: Collagen III, COL3A1 (gene 1281)
Put plainly: BSK_hDFCGF_CollagenIII: BioMAP Diversity Plus: hDFCGF Assay for Collagen III Biomarker Activity (AID 2283056). The following applies: primary human foreskin fibroblasts; actives raise or lower the signal. Summed up:
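hDFCGF primary human dermal fibroblasts; 24 h chemical exposure; collagen III by ELISA; bidirectional curve fit vs DMSO baseline (gain or loss of signal).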

Read-out in assay [6]: Epidermal growth factor receptor (EGFR), EGFR (gene 1956)
The assay is described as follows: BSK_hDFCGF_EGFR: BioMAP Diversity Plus: hDFCGF Assay for Epidermal growth factor receptor (EGFR) Biomarker Activity (AID 2283057). The settings on record: primary human foreskin fibroblasts; actives raise or lower the signal. In outline: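 Primary human foreskin fibroblasts (hDFCGF system), sampled 24 h after dosing; EGFR quantified by ELISA. Bidirectional fit relative to DMSO baseline; SRB total-protein staining in parallel cultures for cytotoxicity.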

Read-out in assay [7]: Interleukin-8 (IL8), CXCL8 (gene 3576)
Put plainly: BSK_hDFCGF_IL8: BioMAP Diversity Plus: hDFCGF Assay for Interleukin-8 (IL8) Biomarker Activity (AID 2283058). The settings on record: primary human foreskin fibroblasts; actives raise or lower the signal. In outline: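 ELISA read-out of IL-8 from primary human foreskin fibroblast cultures taken 24 h after dosing; values are bidirectional fits relative to DMSO vehicle.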

The nature of assay [8]: BSK_hDFCGF_Proliferation: Cell Proliferation Assessment in the BioMAP Diversity Plus: hDFCGF Assay (AID 2283059).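 Also: curves fitted for both rise and fall of signal versus DMSO baseline.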 The following applies: primary human foreskin fibroblasts. In outline: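 Sub-confluent human foreskin fibroblast cultures receive test chemical […]. Relative cell number is quantified by sulforhodamine B staining (0.1%, after 10% TCA fixation) at 560 nm, with bidirectional fitting referenced to DMSO.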

Read-out in assay [9]: Macrophage colony-stimulating factor (MCSF), CSF1 (gene 1435)
The assay is described as follows: BSK_hDFCGF_MCSF: BioMAP Diversity Plus: hDFCGF Assay for Macrophage colony-stimulating factor (MCSF) Biomarker Activity (AID 2283060). The settings on record: primary human foreskin fibroblasts; actives raise or lower the signal. Summed up:
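ELISA read-out of M-CSF in human dermal foreskin fibroblast cultures, 24 h after chemical dosing; gain or loss of signal fitted bidirectionally relative to DMSO baseline.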

Assay [10] is described as follows: BSK_hDFCGF_SRB: Viability Assessment in the BioMAP Diversity Plus: hDFCGF Assay (AID 2283061).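 Also: cells exposed to compound for 24 h before the read.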 The following applies: primary human foreskin fibroblasts. Summed up:
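Primary human foreskin fibroblasts; 24 h post-dose; fixed 10% TCA, stained 0.1% SRB, A560 read; total protein as overt cytotoxicity measure; curves fit bidirectionally vs DMSO control.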

Read-out in assay [11]: TIMP metallopeptidase inhibitor 1 (TIMP1), TIMP1 (gene 7076)
Put plainly: BSK_hDFCGF_TIMP1: BioMAP Diversity Plus: hDFCGF Assay for TIMP metallopeptidase inhibitor 1 (TIMP1) Biomarker Activity (AID 2283062). The settings on record: primary human foreskin fibroblasts; actives raise or lower the signal. In outline: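 ELISA readout of TIMP-1 from human dermal foreskin fibroblast cultures 24 h post-dosing. Curves were fitted in both directions against DMSO baseline, with SRB total-protein staining in parallel cultures as a cytotoxicity check.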

Read-out in assay [12]: Monokine induced gamma interferon (MIG), CXCL9 (gene 4283)
Put plainly: BSK_hDFCGF_MIG: BioMAP Diversity Plus: hDFCGF Assay for Monokine induced gamma interferon (MIG) Biomarker Activity (AID 2283063). The following applies: primary human foreskin fibroblasts; actives raise or lower the signal. Summed up:
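Fibroblasts (human foreskin, primary) dosed, 24 h, MIG by ELISA; fit bidirectional vs DMSO.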

Read-out in assay [13]: Matrix Metallopeptidase 1 (MMP1), MMP1 (gene 4312)
The assay is described as follows: BSK_hDFCGF_MMP1: BioMAP Diversity Plus: hDFCGF Assay for Matrix Metallopeptidase 1 (MMP1) Biomarker Activity (AID 2283064). The settings on record: primary human foreskin fibroblasts; actives raise or lower the signal. In outline:
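Primary human foreskin fibroblasts in the hDFCGF system were dosed with test chemical, and MMP1 was measured by ELISA 24 h later. Values come from bidirectional curve fitting against the DMSO baseline.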

Read-out in assay [14]: Vascular cell adhesion molecule 1 (VCAM1), VCAM1 (gene 7412)
Put plainly: BSK_hDFCGF_VCAM1: BioMAP Diversity Plus: hDFCGF Assay for Vascular cell adhesion molecule 1 (VCAM1) Biomarker Activity (AID 2283065).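 As to AC50: VCAM-1 protein level quantified by ELISA after 24 h chemical exposure.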 The following applies: primary human foreskin fibroblasts; actives raise or lower the signal. Summed up:
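ELISA read-out of VCAM-1 on human skin fibroblasts, 24 h post-dose; gain or loss of signal fitted bidirectionally against DMSO baseline.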

Read-out in assay [15]: Plasminogen activator inhibitor-1 (PAI1), SERPINE1 (gene 5054)
The assay is described as follows: BSK_hDFCGF_PAI1: BioMAP Diversity Plus: hDFCGF Assay for Plasminogen activator inhibitor-1 (PAI1) Biomarker Activity (AID 2283066). The settings on record: primary human foreskin fibroblasts; actives raise or lower the signal. In outline:
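Human foreskin fibroblast primary cells, 24 h chemical exposure; PAI-1 measured by ELISA. Bidirectional fitting relative to DMSO; parallel cultures stained with SRB for total protein to flag overt cytotoxicity.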

Read-out in assay [16]: Intercellular Adhesion Molecule 1 (ICAM1), ICAM1 (gene 3383)
The assay is described as follows: BSK_KF3CT_ICAM1: BioMAP Diversity Plus: KF3CT Assay for Intercellular Adhesion Molecule 1 (ICAM1) Biomarker Activity (AID 2283067). The following applies: primary human keratinocytes with fibroblasts; actives raise or lower the signal. Summed up: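 ELISA readout of ICAM-1; KF3CT human skin co-culture (keratinocytes + foreskin fibroblasts), 24 h post-dose; gain/loss fit vs DMSO baseline.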

Read-out in assay [17]: Interferon-gamma inducible Protein 10 (IP10), CXCL10 (gene 3627)
Put plainly: BSK_KF3CT_IP10: BioMAP Diversity Plus: KF3CT Assay for Interferon-gamma inducible Protein 10 (IP10) Biomarker Activity (AID 2283068). The following applies: primary human keratinocytes with fibroblasts; actives raise or lower the signal. Summed up:
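ELISA read-out of IP-10 after 24 h chemical dosing of human skin primary co-culture (keratinocytes, foreskin fibroblasts). Gain or loss of signal relative to DMSO, bidirectional curve fit.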

Assay [18] in a line: BSK_KF3CT_SRB: Viability Assessment in the BioMAP Diversity Plus: KF3CT Assay (AID 2283069).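 Also: total protein by sulforhodamine B staining as a cytotoxicity measure; read 24 h after compound addition.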 The following applies: primary human keratinocytes with fibroblasts. Summed up:
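Human primary keratinocyte plus foreskin fibroblast co-culture exposed to chemicals for 24 h. Total protein measured by 0.1% sulforhodamine B staining after 10% TCA fixation, read at 560 nm; bidirectional fitting versus DMSO baseline.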

Read-out in assay [19]: Interleukin-1 alpha (IL1a), IL1A (gene 3552)
Put plainly: BSK_KF3CT_IL1a: BioMAP Diversity Plus: KF3CT Assay for Interleukin-1 alpha (IL1a) Biomarker Activity (AID 2283070). The settings on record: primary human keratinocytes with fibroblasts; actives raise or lower the signal. Summed up:
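Human keratinocyte plus foreskin fibroblast primary co-culture, sampled 24 h after chemical dosing. IL-1a measured by ELISA; responses fitted bidirectionally against DMSO baseline (negative control), so gain or loss of signal both count.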

Activity calls are given as the source filed them. The calls were made as follows: active = hit-call score of the fitted dose curve at least 0.9, where 1 is the maximum; inactive = score below 0.9.

As usually defined, the AC50 is the midpoint of the concentration-response curve, whichever way the signal moves.

Turning to `C=CCOC(Cn1ccnc1)c1ccc(Cl)cc1Cl` (stereo not drawn), the result in assay [1], in assay [3], in assay [4], in assay [5], in assay [6] and in assay [7] was inactive. Also, the result in assay [8], in assay [9], in [10], in [12], in assay [13] and in [14] was inactive. In addition, the outcome in assay [16], in assay [18] and in assay [19] was inactive. The concentration at half-maximal activity (AC50) in assay [2] was 27 µM (active); in assay [11], 30 µM (active); in assay [15], 13.9 µM (active); in [17], 5.07 µM (active).
In the case of `CCN(Cc1c(F)cccc1Cl)c1c([N+](=O)[O-])cc(C(F)(F)F)cc1[N+](=O)[O-]`, the outcome in [1], in assay [4], in assay [5], in [6], in assay [7] and in [9] was inactive. Moreover, the result in [10], in assay [11], in assay [14], in assay [15], in [16] and in assay [18] was inactive. Further, the half-maximal activity concentration (AC50) in [2] is 30.6 µM (active); in assay [3], 13.2 µM (active); in assay [8], 4.89 µM (active); in [12], 20 µM (active); in [13], 9.24 µM (active); in [17], 2.54 µM (active). The half-maximal activity concentration (AC50) in assay [19] is 8.48 µM (active).
Consider `CCCCC(CC)COC(=O)c1ccccc1C(=O)O` (stereo not drawn), for which the outcome in [1], in assay [3], in assay [4], in assay [5], in [6] and in [7] was inactive. Also, the outcome in assay [8], in [10], in [11], in assay [13], in assay [15] and in assay [16] was inactive. In addition, the result in [17], in assay [18] and in [19] was inactive. The concentration at half-maximal activity (AC50) in assay [2] is 11 µM (active); in [9], 9.84 µM (active); in assay [12], 13.8 µM (active); in [14] it was 10.2 µM (active).
As to `CC(=O)[C@H]1CC[C@H]2[C@@H]3CCC4=CC(=O)CC[C@]4(C)[C@H]3CC[C@]12C`, the outcome in assay [1], in assay [2], in assay [3], in assay [4], in assay [6] and in [7] was inactive. Also, the outcome in assay [9], in assay [10], in [11], in assay [12], in assay [13] and in assay [14] was inactive. Besides, the result in assay [15], in assay [16], in [17] and in assay [18] was inactive. Besides, the values for the AC50 in assay [5] and in [8] were 24 µM (active) and 14.7 µM (active), respectively.
For the compound `COC(=O)c1c(Cl)nn(C)c1S(=O)(=O)NC(=O)Nc1nc(OC)cc(OC)n1`, the outcome in assay [1], in assay [2], in assay [3], in assay [4], in assay [5] and in assay [6] was inactive. Also, the result in assay [7], in assay [8], in [9], in assay [10], in assay [11] and in assay [12] was inactive. Also, the result in assay [13], in [14], in [15], in assay [16], in assay [18] and in assay [19] was inactive. The concentration at half-maximal activity (AC50) in assay [17] was 20 µM (active).
As for `C#C[C@]1(O)CC[C@H]2[C@@H]3CCC4=CC(=O)CC[C@@H]4[C@H]3CC[C@@]21CC`, the result in assay [1], in [2], in assay [3], in assay [4], in assay [5] and in assay [6] was inactive. The outcome in assay [7], in assay [8], in assay [9], in assay [10], in assay [11] and in assay [12] was inactive. Further, the result in [13], in assay [14], in [15], in assay [16], in assay [17] and in [18] was inactive. In assay [19], the result was inactive.
